# Screens as filed in PubChem.
# The entries come from a sample that favours hits as a whole.
# KDM5B inh: inhibitors of human KDM5B histone demethylase; KDM5B demethylase, FDH-coupled NADH fluorescence (FDH is formaldehyde dehydrogenase); actives 2.6% (n = 220,000); Q9UGL1; AID 1347165; Potency, µM (doses to about 57.7 µM), usual class: inhibitors; active = well fitted inhibition curve with a large enough effect; also: nearly all actives have a fitted effect of over 70% in size
# Target sequence (Q9UGL1 whole entry, looked up): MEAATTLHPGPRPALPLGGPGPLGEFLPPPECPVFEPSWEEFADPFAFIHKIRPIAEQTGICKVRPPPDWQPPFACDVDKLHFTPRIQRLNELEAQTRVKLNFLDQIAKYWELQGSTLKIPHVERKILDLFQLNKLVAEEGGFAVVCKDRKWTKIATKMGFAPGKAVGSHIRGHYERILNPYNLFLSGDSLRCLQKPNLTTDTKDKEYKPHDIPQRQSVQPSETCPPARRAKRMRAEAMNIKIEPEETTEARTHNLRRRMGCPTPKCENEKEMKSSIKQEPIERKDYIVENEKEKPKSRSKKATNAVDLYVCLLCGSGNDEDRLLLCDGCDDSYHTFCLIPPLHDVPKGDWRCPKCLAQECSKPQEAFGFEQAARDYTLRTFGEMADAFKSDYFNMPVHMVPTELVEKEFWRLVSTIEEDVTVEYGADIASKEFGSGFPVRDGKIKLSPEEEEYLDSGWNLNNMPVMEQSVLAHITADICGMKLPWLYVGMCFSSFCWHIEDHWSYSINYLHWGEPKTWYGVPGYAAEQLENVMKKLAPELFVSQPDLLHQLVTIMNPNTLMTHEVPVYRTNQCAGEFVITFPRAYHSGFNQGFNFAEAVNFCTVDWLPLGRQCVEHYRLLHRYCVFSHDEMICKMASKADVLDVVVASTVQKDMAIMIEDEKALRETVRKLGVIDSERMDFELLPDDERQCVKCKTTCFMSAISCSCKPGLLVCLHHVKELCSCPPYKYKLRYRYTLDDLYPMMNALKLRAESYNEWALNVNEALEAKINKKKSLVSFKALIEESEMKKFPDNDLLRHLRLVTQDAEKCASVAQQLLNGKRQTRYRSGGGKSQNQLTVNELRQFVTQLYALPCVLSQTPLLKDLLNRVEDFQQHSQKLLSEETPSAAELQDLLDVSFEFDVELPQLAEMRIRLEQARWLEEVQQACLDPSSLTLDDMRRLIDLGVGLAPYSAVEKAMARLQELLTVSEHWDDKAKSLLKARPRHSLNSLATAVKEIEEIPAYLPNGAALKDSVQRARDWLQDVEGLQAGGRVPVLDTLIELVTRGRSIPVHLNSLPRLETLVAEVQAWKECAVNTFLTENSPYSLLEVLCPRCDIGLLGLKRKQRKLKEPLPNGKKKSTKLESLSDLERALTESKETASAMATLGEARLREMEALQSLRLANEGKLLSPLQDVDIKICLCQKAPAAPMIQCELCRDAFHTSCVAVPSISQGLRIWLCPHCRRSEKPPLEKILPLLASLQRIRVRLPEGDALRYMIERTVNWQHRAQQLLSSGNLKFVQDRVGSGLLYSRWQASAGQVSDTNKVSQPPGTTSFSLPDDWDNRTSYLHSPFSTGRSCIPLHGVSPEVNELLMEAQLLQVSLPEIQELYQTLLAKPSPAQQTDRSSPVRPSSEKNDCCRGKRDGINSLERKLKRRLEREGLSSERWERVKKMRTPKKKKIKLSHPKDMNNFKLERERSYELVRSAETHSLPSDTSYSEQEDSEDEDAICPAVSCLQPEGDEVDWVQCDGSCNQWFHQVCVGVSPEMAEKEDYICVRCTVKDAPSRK
#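 Here, H3K4me3 peptide (12.5 µM in substrate mix) is demethylated by KDM5BΔAP, 200 nM final, after 10 min compound exposure. Formaldehyde product is coupled through FDH (0.25 U/mL in mix) to NADH fluorescence; 30-min ΔRFU feeds dose-response curves.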
# Hits are given with their value; 0 = inactive.
SMILES,KDM5B inh
Clc1ccc(N/N=C/c2cccc(/C=N/Nc3ccc(Cl)c(Cl)c3)c2)cc1Cl,0
CN1CCN(CCCNc2nc(CO)nc3ccccc23)CC1,0
O=S(Cc1cccc(Cl)c1)Cc1cccc(C(F)(F)F)c1 (configuration not stated),0
O=C(CC[C@@H]1CNC(=O)[C@@H]2C[C@H](NS(=O)(=O)c3ccc(F)cc3)CN12)NCc1ccccc1,0
CC(C)c1ccc(-n2cc(CN3CCCC(O)(CN(C)C)C3)cn2)cc1 (configuration not stated),0
CCCc1ncncc1C(=O)N1CCc2onc(-c3ccccc3F)c2C1,0
Cc1ccc(C(=O)C2CC(=O)Nc3c2c(C)nn3-c2ccc(Br)cc2)s1 (configuration not stated),0
O=C(CCn1ncc(=O)c2ccccc21)N1CCCC1c1ccc2c(c1)OCCCO2 (configuration not stated),0
Cc1oc(-c2ccccc2)nc1CC(=O)NC1CCN(CC(N)=O)CC1,0
Cc1nc(NC(=O)Cc2c(C)nn(C)c2C)sc1-c1ccccc1,0
Cc1ccc(CNC(=O)CCc2ccnc(N3CCCC3)c2)cc1,32µM
O=C(CCC[C@H]1NC[C@@H]2CC1CN(Cc1ccccc1)C2)NCCCN1CCOCC1,0
CC(C)NC(=O)c1cc(-c2ccc(Cl)cc2Cl)nc2c1cnn2C,89µM
CC1CCCC(C(=O)O)N1 (configuration not stated),0
CCOc1nccnc1NC1CCN(C(=O)Cc2cccs2)CC1,32µM
O=C(/C=C/c1ccccc1)Oc1ccc(Br)cc1,0
O=C(Cn1c(=O)nc(-c2ccccc2)c2ccccc21)NCc1ccc(Cl)cc1,0
COC(=O)c1ccc(NC(=O)C2CCN(C(=O)c3ccc(F)cc3)CC2)cc1,0
CN(c1ncnc2scc(-c3ccc(Cl)cc3)c12)C1CCS(=O)(=O)C1 (configuration not stated),0
NCCc1noc(-c2ccccc2)n1,0
O=C(Cc1ccc(F)cc1)NCc1nnc2cc(-c3nc(C4CC4)no3)ccn12,28µM
Cc1ccc(CN2CCc3nc(C4CC4)nc(-c4ccc(O)cc4)c3CC2)cc1,0
O=C(C1CCC1)N1CCC2(CC1)CN(c1ccccc1)C2=O,0
Cn1c(CNC(=O)C2CCN(C(=O)N3CC4CC(C3)[C@H]3CCCC(=O)N3C4)CC2)nc2ccccc21 (some centres not stated),0
O=C(NCCc1ccccc1)C1Cn2cccc2C(=O)N1Cc1cccnc1 (configuration not stated),0
SMILES,KDM5B inh
C=CCNC(=O)c1cccnc1N1CC2CC(C1)[C@H]1CCCC(=O)N1C2 (some centres not stated),25µM
Cc1cc(=O)n(CC(=O)Nc2cccc(C(F)(F)F)c2)c(N2CCC(C)CC2)n1,0
CNc1cccc(Cl)c1Cl,0
O=C(Nc1ccc(Cl)c(C(F)(F)F)c1)C(Cl)c1ccccc1 (configuration not stated),0
COc1ccc(CN2C(=O)[C@@H]3C[C@@H](CN3C3COC3)Oc3ccccc32)cc1,0
CCC(=O)NC(C)c1ccc(OC)cc1 (configuration not stated),0
COC(=O)/C=C/c1ccc(OCc2ccc(Br)cc2)c(OC)c1,0
COc1ccc2[nH]c(C(=O)N(C)Cc3ccccc3)c(C)c2c1,0
CCCn1cc2c3c(cccc31)CN(C(=O)COc1ccc(F)cc1)CC2,32µM
CCc1ccc([S+](=O)([O-])c2nnn3c2nc(NCc2ccncc2)c2ccccc23)cc1,50µM
COc1ccc(N2CC(c3noc(-c4ccc(F)cc4)n3)CC2=O)cc1OC (configuration not stated),0
COc1ccccc1-c1nc(C(=O)N2CCC(C#N)CC2)n2ccccc12,28µM
CCC(=O)Nc1ccc(O)c(-c2nc3cc(CC)ccc3o2)c1,0
CCCc1noc(-c2cccn3c(CNC(=O)c4ccccc4Cl)nnc23)n1,28µM
OC[C@@H]1CN(Cc2ccco2)C[C@H]1c1ccncc1,0
Cc1noc(C)c1-c1cc2c(cc(-c3ccccc3)n2C)c(N(C)C)n1,0
O=C(NCc1cccs1)C1CCCN1c1nc2ncccc2o1 (configuration not stated),0
COCCCNc1nc2c([S+](=O)([O-])c3cc(OC)ccc3OC)nnn2c2ccccc12,79µM
CCCSC1=C(C#N)C(c2ccc(C)cc2)CC(=O)N1 (configuration not stated),0
CCOC(=O)CSC(=S)N(C)C,0
CCc1noc(-c2cccn3c(CNC(=O)c4cccc(OC)c4)nnc23)n1,22µM
NCCC(=O)N1CCCC1,0
Cc1cccc(N2CCN(c3ncncc3-c3nc(-c4ccccc4)no3)CC2)c1,22µM
COc1ccc(C2CC(=O)Nc3c2c(C)nn3-c2ncnc3nc[nH]c23)cc1OC(C)C (configuration not stated),0
Cc1ccc2cc(C(=O)NCc3ccc(N4CCCCCC4)nc3)c(C)nc2c1,0
SMILES,KDM5B inh
O=C(c1ccc(-c2ccccc2CO)nc1)N1CCCN(c2ncccn2)CC1,0
COc1ccc(-c2cc(C(=O)NCc3ccnc(N)c3)c3c(c2)ncn3C)cc1,40µM
COc1cc(C(=O)Nc2ccc3oc(-c4ccc(F)cc4)cc(=O)c3c2)cc(OC)c1OC,0
CCOc1ccccc1NC(=O)c1ccc(CN2CCCC2=O)cc1,0
O=C(CSc1nc(-c2ccccc2)cs1)Nc1ccc(OC(F)F)cc1,0
c1ccc(-c2csc3ncnc(NCc4ccccn4)c23)cc1,0
CC(C)C(CNC(=O)c1cc(=O)c2ccccc2o1)N1CCOCC1 (configuration not stated),0
Cc1nnc(NC(=O)c2ccc3c(ccn3Cc3ccccc3)c2)s1,0
COc1cc(F)ccc1-c1ccnc2nc(Cc3ccc(F)cc3)nn12,28.2µM
N#CCSc1nnc(-c2ccccc2)n1-c1ccc(F)cc1F,0
CC(=O)c1ccc(N2CCN(CCS(=O)(=O)c3ccc(Br)cc3)CC2)cc1,0
O=C(COc1ccc(Br)cc1F)OCC(=O)N1CCNC1=O,0
Cc1noc(-c2ccn3c(CNC(=O)c4ccc(Cl)cc4)nnc3c2)n1,0
Cc1cn2nc(C(=O)Nc3ccccc3C)cc2c(N(C)Cc2ccccc2)n1,0
O=C(CNC(=O)c1ccccc1)OCc1cc(=O)n2ccsc2n1,0
Cn1nc(CC(=O)Nc2cccc(OC(=O)c3ccc(C(C)(C)C)cc3)c2)c2ccccc2c1=O,0
Cc1ccc(-c2cc3c(SCC(=O)N4CCN(c5ccc(F)cc5)CC4)nccn3n2)cc1,0
COc1ccc(C)cc1-n1nnc(-c2nc(-c3ccccc3C)no2)c1N,0
Cn1nc(C(=O)Nc2cccc(I)c2)c2ccccc2c1=O,0
COc1cc(/C=C/C(=O)OC2CCC(C(C)(C)C)CC2)cc(OC)c1OC (configuration not stated),0
CCCCOC(=O)COc1ccc(S(=O)(=O)c2ccc(OCC(=O)OCCCC)cc2)cc1,0
O=C1c2cnc(-c3cccnc3)nc2OCCN1Cc1ccccc1,0
O=C(Oc1ccc2ccccc2c1)C1C2CCCC1C2c1ccccc1 (configuration not stated),0
O=C1NCc2ccccc2CC12CCN(Cc1ccc(Cl)s1)CC2,0
Cc1ccc(-c2ccc3nnc(CNC(=O)c4cccc5[nH]ccc45)n3n2)cc1C,35µM
SMILES,KDM5B inh
COc1cc(F)ccc1-c1nc(-c2c(C)noc2C)cc2c1cc(C)n2C,0
Cc1nnc2n1CCC(NC(=O)c1ccc3c(c1)OCO3)CC2 (configuration not stated),0
Cc1ccc(-c2cc(N3CCC(CNC(=O)c4ccc(=O)[nH]c4)CC3)n[nH]2)cc1,0
COc1ccc(C(=O)N2CCN(c3nnc4cccc(C)n34)CC2)cc1F,28µM
O=C(O)Cc1ccc(N2C(=O)C(=O)/C(=C(/O)c3ccccc3Cl)C2c2ccc(C(=O)O)cc2)cc1 (configuration not stated),0
COc1cc(NC(=O)Cn2c(=O)n(CC3CCCO3)c(=O)c3ccccc32)cc(OC)c1 (configuration not stated),0
CC(NC(=O)c1nn(C)c(=O)c2ccccc12)c1ccc(Cl)cc1Cl (configuration not stated),0
CN(Cc1ccccc1)C(=O)CCc1ccnc(N2CCOCC2)c1,25.1µM
COC(=O)c1ccccc1SCC(=O)Nc1cccc2c(=O)[nH][nH]c(=O)c12,0
